The values that follow come from paper PMC12136788.

Numbering of substitutions follows the chain as printed. The full ranking holds about 5,800 sequences; the median of “enrichment r” is about 0.68, and the highest 2% start at about 11. This excerpt belongs to a sample that is enriched for the highest values.

B1: chr17:15565482:15566353:-|three_prime_utr|ENSG00000241322|control|control|control (ssRNA)
RNA: GGGAGUUCUACAGUCCGACGAUCCACCCAAAGAAAAAGUCUUGGAAAAUCCCUAUGUCACCUGACCAAUUCCUCCUGACUGUUAGCGCCCUGCAGCACGCCCGUAAUUCCGGGGAAUUUGCCUAUCCCUGUAGGCCCCAAACACAACAGAGGAUUGAGCAUCA
B2: chr16:58599380:58599482:-|5pUTR|ENSG00000125107|unk|FALSE|unique (ssRNA)
RNA: GGGAGUUCUACAGUCCGACGAUCCAGAACAGAGUAAGACCCCUGGUAAAGAAGAACUGAAGAUAUUAUACAGAUACCAGAUAUAGCCUAAUUACAAAGAAAGCAUUAACCUGCCUCUGAGGUGACUAAAGGGGAAUAAUGGUGCAACAGAGGAUUGAGCAUCA
B3: chr12:108645191:108645284:-|3pUTR|ENSG00000110880|msi1_unk|total|mutant (ssRNA)
RNA: GGGAGUUCUACAGUCCGACGAUCUCUUUUUUUUUUUUUUUUUUUAAGCCAUGACAUCCCAGAAGAGGACAGUGAAUUACUCCCCGGUCGGCUCUUACCGAGUGGCCACCGUGUUCUGUCAAAACACUUGCUUCCAUUUUCAGACAACAGAGGAUUGAGCAUCA
B4: chr8:23842113:23842214:-|3pUTR|ENSG00000159167|msi1|total|mutant (ssRNA)
RNA: GGGAGUUCUACAGUCCGACGAUCACUUCCGACAUUUUUGUGCCAUUAUAUUUGCAUUAUGUAUUUAUAAUUUAAAUGAUAUUCCGGUUUUUGGCUGAGUACUGGAAUAAACAGUGAGCAUAUCUGGUAUAUGUCAUUAUUUAUCAACAGAGGAUUGAGCAUCA
B5: chr1:202941098:202941199:-|3pUTR|ENSG00000159346|msi1_unk|total|mutant (ssRNA)
RNA: GGGAGUUCUACAGUCCGACGAUCCCUCCCUUACCCCCAUCCUUAACUUUGUAUCCUGGCUUAUAACAGGCCAUCCAUUUUUGCCGCACACUUUUCAAAAACAAUUAUAUACCCUGGUCCCAUCUUUCCCGGGCCUGGAUCUGCCAACAGAGGAUUGAGCAUCA
B6: chr9:74692981:74693082:+|3pUTR|ENSG00000198963|unk|total|mutant (ssRNA)
RNA: GGGAGUUCUACAGUCCGACGAUCUUUUAUAUUACUUCCGAAUGUAACCGGUUUUUGUCCUUAUUUUAUGUCCUGUAAAUUAUCCGUUCAAUACUGUCCGCAUUCCCGGAUAAUGCACACAUGAUUUCUGAAUGUUUUCUGUAACAACAGAGGAUUGAGCAUCA
B7: chr6:149889094:149889339:-|three_prime_utr|ENSG00000164520|control|control|control (ssRNA)
RNA: GGGAGUUCUACAGUCCGACGAUCGGCAGCUCCCUUUAAAGGUCAAAAGCCUUCCCUGUGUGGGUGUCAGUGUGUGUGUGCGAUAGAAAAUUUGAUUGACUUCUCCGUGGGCUUCCUGUCUGGAGAGUCAGUGAUGGCUAUAAGCAACAGAGGAUUGAGCAUCA
B8: ENSG00000198589:be:win_1801|CDS|ENSG00000198589|bound_else_gene|NA|bound_elsewhere_windowed (ssRNA)
RNA: GGGAGUUCUACAGUCCGACGAUCACAGUCAACAUAUAUAACACCAUUCGGAGAGUUGGAACAGUGCUUCUCAUCAUGCACACGCUGAAGUACUACUACUGGGCAGUGAAUCCUCAGGAUCGAAGUGGUAUCACCCCAAAAGGACAACAGAGGAUUGAGCAUCA
B9: chr21:18281039:18281221:-|CDS|ENSG00000154646|control|control|control (ssRNA)
RNA: GGGAGUUCUACAGUCCGACGAUCACCUCUCCUCAAACAGUCCCUCGAUUAAUAGAUGAAAUUGUCAUAAACCCUCAUUACAAUAGGCGAAGAAAGGACAACGACAUUGCCAUGAUGCAUCUGGAAUUUAAAGUGAAUUACACACAACAGAGGAUUGAGCAUCA
B10: chr12:76029359:76029534:-|3pUTR|ENSG00000139289|msi1|FALSE|unique (ssRNA)
RNA: GGGAGUUCUACAGUCCGACGAUCAGAAGUUUAAAAAGCUAAAAGUUAAAAAUGGUGUAAUUAUGAAAAUCUAACACUCAAGAUAGUUUCUAAAAGGAAAUCAGUAGUUAAGGAUACCUGAUUUCAAAAUAUUUAAAGCAUAACCAACAGAGGAUUGAGCAUCA
B11: chr11:74334375:74334476:-|3pUTR|ENSG00000165434|msi1|FALSE|unique (ssRNA)
RNA: GGGAGUUCUACAGUCCGACGAUCUUUUUGUUUUAUUUUUAAAAUGUGUAAAACAUCUUUUGUUUUAUAUGCUUUUAAGAAUGUAGAUUGUAAUUUAGGAAAUGGCAUAUAUUCUGCAAAGUGGUAUAAUGUUGUAUAUAUGAACAACAGAGGAUUGAGCAUCA
B12: chr5:52955293:52955406:+|3pUTR|ENSG00000213949|unk|total|mutant (ssRNA)
RNA: GGGAGUUCUACAGUCCGACGAUCUACCAACCAGUGUGAGCUGACUUCAGCACACCACUGAGACAGAUUACACGACCGACAGACCGACCGACCGACCGACCGACCGACCGACCGACCGACCGACCGAUAUUGACCGAGAACAUGCAACAGAGGAUUGAGCAUCA
B13: chr12:98549714:98549829:+|3pUTR|ENSG00000120802|unk|FALSE|unique (ssRNA)
RNA: GGGAGUUCUACAGUCCGACGAUCGAAGAUGUAUAUUUAGACCAGCACACAAUUUUGAUUUCAAUUAGCCUUAUUCUAAUAUUUAGCUUUUAGAUCUUUCAUACACAUUUUCACGUACUUUGCAAUUGAGACCAGAAAGACUUGCAACAGAGGAUUGAGCAUCA
B14: chr2:206311781:206311882:+|3pUTR|ENSG00000204186|unk|FALSE|unique (ssRNA)
RNA: GGGAGUUCUACAGUCCGACGAUCUAGUGUUUAGAGUCCUUUCAUUUUAAGAUUCAGAAACAGCCUUUGUCCAACAUUUUCUGUAGAAGAACUUCAUCUUAAUUUAUGUCACAAAAUAAUUUAGCACCGUAUAUAGAAUUUUGUCAACAGAGGAUUGAGCAUCA
B15: chr5:52955293:52955406:+|3pUTR|ENSG00000213949|unk|FALSE|unique (ssRNA)
RNA: GGGAGUUCUACAGUCCGACGAUCUACCAACCAGUGUGAGCUGACUUCAGCACACCACUGAGACAGAUUACACGAUAGACAGAUAGAUAGAUAGAUAGAUAGAUAGAUAGAUAGAUAGAUAGAUAGAUAUUGAUAGAGAACAUGCAACAGAGGAUUGAGCAUCA
B16: chr14:103503186:103503248:+|CDS_3pUTR|ENSG00000075413|msi1_unk|FALSE|overlapping (ssRNA)
RNA: GGGAGUUCUACAGUCCGACGAUCUGCUUCCAAAAUUGCCAAUGAGCUAAAGCUGUAACCCAGUGAUUAUGAUGUAAAUUAAGUAGCAAUUAAAGUGUUUUCCUGAACACUGAUGGAAAUGUAUAGAAUAAUAUUUAGGCAAUACAACAGAGGAUUGAGCAUCA
B17: chr2:206311781:206311882:+|3pUTR|ENSG00000204186|unk|total|mutant (ssRNA)
RNA: B14 RNA with U24C, A25C, U31C, A32C, U83C, A84C, U121C, A122C, U133C, A134C
B18: ENSG00000136451:be:win_1001|CDS|ENSG00000136451|bound_else_gene|NA|bound_elsewhere_windowed (ssRNA)
RNA: GGGAGUUCUACAGUCCGACGAUCACCAAAAGCAGCAGCAGCAGCAGCAGCAGCAGCAGCAGCAGCAGCAACAACAACAACAACAACAUGUGACAAGCUGGCCAGGGAAGCAAGUAGAAACACUGAGACUGUGGGAAGAAGCUGCAACAGAGGAUUGAGCAUCA
B19: chr16:57253408:57253449:+|3pUTR|ENSG00000102931|msi1_unk|FALSE|overlapping (ssRNA)
RNA: GGGAGUUCUACAGUCCGACGAUCUGUGUGGUAGAUUACUUAUCAGAAAACAUAUAUGUCAUCUCUAGAACGAAGAAAAAGCAUAGUAGUUCAAUUCCCAGUGUGUCCCUUUGAUUUUUUUUUUUUAAUAGUAAAAAUAAGAAUCAACAGAGGAUUGAGCAUCA
B20: chr20:53567570:53567671:-|3pUTR|ENSG00000171940|unk|FALSE|unique (ssRNA)
RNA: GGGAGUUCUACAGUCCGACGAUCUCACAAGCUGAGCCAUAUGUACAUAAUCUAGAUUUUGUUUUCAUAGUUUUGCACUUUUAUAGCCUAUUUUUGAAGAUUAACACAUUUGCAAGAUGAUUGACUCAAUCUUUGCCUAAUCCACAACAGAGGAUUGAGCAUCA
B21: ENSG00000198589:be:win_6551|CDS|ENSG00000198589|bound_else_gene|NA|bound_elsewhere_windowed (ssRNA)
RNA: GGGAGUUCUACAGUCCGACGAUCGACGUAUUUCAUUAGCUAGUCCACGUCAGCUUUUUAAGGCUUCUAAUAUGACCCAGCGAUGGCAACACAGAGAGAUAUCUAAUUUUGAGUACUUGAUGUUUCUCAACACGAUAGCAGGACCAACAGAGGAUUGAGCAUCA
B22: chr11:118750849:118750950:-|3pUTR|ENSG00000110367|msi1|FALSE|unique (ssRNA)
RNA: GGGAGUUCUACAGUCCGACGAUCAUUCUAGAAAGUACUUUGGCCUCGUGCUGUAGAGAGCAGAUUUCUAUGGUACCCUGUGUUAGUAAAGGGGCCCAGAAAUCUGGGAUGUACUGUUUGCUGCCACACUGUCUCAUCUAGUACCAACAGAGGAUUGAGCAUCA

The target in this assay is T1, UNK ZnF1-6 (called full-length) (human, UniProt Q9C0B0 30-357).
T1 sequence: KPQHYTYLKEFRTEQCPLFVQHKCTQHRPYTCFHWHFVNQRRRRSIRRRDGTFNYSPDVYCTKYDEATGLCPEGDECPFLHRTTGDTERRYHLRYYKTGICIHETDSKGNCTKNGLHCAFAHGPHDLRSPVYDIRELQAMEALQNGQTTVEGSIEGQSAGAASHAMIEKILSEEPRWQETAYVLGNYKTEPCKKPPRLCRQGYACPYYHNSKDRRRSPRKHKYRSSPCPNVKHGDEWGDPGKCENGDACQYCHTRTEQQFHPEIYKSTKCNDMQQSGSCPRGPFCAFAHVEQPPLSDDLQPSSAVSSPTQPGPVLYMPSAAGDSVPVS
The experiment in a line: nsRBNS (natural sequence RNA bind-n-seq); RBNS binding buffer (assumed for nsRBNS): 25 mM Tris pH 7.5, 150 mM KCl, 3 mM MgCl2, 0.01% Triton X-100, 500 ug/ml BSA, 20 U/ml SUPERase-In, 4 C; UNK is unkempt and MSI1 is Musashi-1; names of the RNAs are library labels; protein concentration not given here; high values mean tight binding.
Take B1: the binding signal amounted to 0.988 enrichment R. B2 displayed a binding signal of 0.956 enrichment R.

Turning to B3, the binding signal was determined as 4.25 enrichment R. With B4 the figure was 0.575 enrichment R. With B5, the binding signal was 2.09 enrichment R. The molecule B6 gave a binding signal of 0.468 enrichment R. B7 had a binding signal of 0.908 enrichment R.

B8 came in with a binding signal of 0.542 enrichment R. The molecule B9 came in with a binding signal of 0.684 enrichment R. In turn, B10 gave a binding signal of 1.92 enrichment R.

Consider B11, for which the binding signal was 3.22 enrichment R. B12 gave a binding signal of 0.427 enrichment R. Turning to B13, the binding signal came to 32.9 enrichment R. Molecule B14 showed a binding signal of 11.6 enrichment R. Regarding B15, the binding signal amounted to 24.7 enrichment R.

For the molecule B16, the binding signal stood at 11.1 enrichment R. The value for B17 was 0.453 enrichment R; that for B18 was 0.905 enrichment R; that for B19 was 1.9 enrichment R.

B20 returned a binding signal of 3.86 enrichment R. For the molecule B21, the binding signal was 0.548 enrichment R. Molecule B22 yielded a binding signal of 0.975 enrichment R.
